Where “and” joins values, the source holds several entries; their conditions need not be identical. Identical values can stand only once. Calls of active or inactive are those of the source.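 Rule for the calls: active = compounds whose cell count with miR-34 switched on is under 0.7 times the count with it off; inactive = the rest.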
Assay: viability loss with induced miR-34 in A549 – imaging, A549 dox-inducible miR-34, nuclei and caspase counts, primary screen (AID 1347080); note: test concentration not given here
Conditions: A549 miR-34 inducible, Hoechst nuclei count, 48 h; stronger effect = lower value; cell number ratio, induced over uninduced

SMILES	fold change
COc1ccc([C@@H]2CC(=O)c3c(O)cc(O[C@@H]4O[C@H](CO[C@@H]5O[C@@H](C)[C@H](O)[C@@H](O)[C@H]5O)[C@@H](O)[C@H](O)[C@H]4O)cc3O2)cc1O	0.851 (inactive)
COc1cccc(OC)c1OCCNCC1COc2ccccc2O1 (configuration not stated)	0.967 (inactive) and 0.92 (inactive)
C[C@H]1O[C@@H](O[C@H]2[C@@H](O)C[C@H](O[C@H]3[C@@H](O)C[C@H](O[C@H]4CC[C@@]5(C)[C@H](CC[C@@H]6[C@@H]5C[C@@H](O)[C@]5(C)[C@@H](C7=CC(=O)OC7)CC[C@]65O)C4)O[C@@H]3C)O[C@@H]2C)C[C@H](O)[C@@H]1O	0.979 (inactive)
CCC[C@@H]1C[C@@H](C(=O)N[C@@H]([C@H]2O[C@H](SC)[C@H](O)[C@@H](O)[C@H]2O)[C@@H](C)O)N(C)C1	0.837 (inactive)
O=C(O)C1=CCNCC1	1 (inactive) and 0.973 (inactive)
COc1cc2c(c(OC)c1OC)-c1ccc(OC)c(=O)cc1C(NC(C)=O)CC2 (configuration not stated)	0.969 (inactive)
O=C(O)c1c2ccccc2cc2ccccc12	0.92 (inactive)
CCCn1c(=O)c2[nH]c(C3CCCC3)nc2n(CCC)c1=O	1.02 (inactive) and 0.942 (inactive)
CN[C@H](CC(C)C)C(=O)N[C@H]1C(=O)N[C@@H](CC(N)=O)C(=O)N[C@H]2C(=O)N[C@H]3C(=O)N[C@H](C(=O)N[C@H](C(=O)O)c4cc(O)cc(O)c4-c4cc3ccc4O)[C@H](O)c3ccc(c(Cl)c3)Oc3cc2cc(c3O[C@@H]2O[C@H](CO)[C@@H](O)[C@H](O)[C@H]2O[C@H]2C[C@](C)(N)[C@H](O)[C@H](C)O2)Oc2ccc(cc2Cl)[C@H]1O	0.946 (inactive)
C=C(C)[C@@H]1CC[C@]2(C(=O)O)CC[C@]3(C)[C@H](CC[C@@H]4[C@@]5(C)CC[C@H](O)C(C)(C)[C@@H]5CC[C@]43C)[C@@H]12	0.792 (inactive) and 1.12 (inactive)
C[C@@H]1[C@H](O)[C@@H](C)/C=C/C=C/C=C/C=C/C=C/C=C/C=C/[C@H](O[C@@H]2O[C@H](C)[C@@H](O)[C@H](N)[C@@H]2O)C[C@@H]2O[C@](O)(C[C@@H](O)C[C@@H](O)[C@H](O)CC[C@@H](O)C[C@@H](O)CC(=O)O[C@H]1C)C[C@H](O)[C@H]2C(=O)O	0.894 (inactive)
C=C1C(=O)O[C@H]2[C@H]1CC/C(C)=C/CC[C@@]1(C)O[C@@H]21	0.99 (inactive)
O=C(O)C1=CCCNC1	0.989 (inactive) and 0.96 (inactive)
O=C(O)Cc1nn(Cc2ccc(Br)cc2F)c(=O)c2ccccc12	0.972 (inactive)
COc1cc(NS(C)(=O)=O)ccc1Nc1c2ccccc2nc2ccccc12	0.846 (inactive)
C[C@H](CCC(=O)O)[C@H]1CC[C@H]2[C@@H]3[C@H](O)C[C@@H]4C[C@H](O)CC[C@]4(C)[C@H]3CC[C@]12C	0.917 (inactive)
CCC(=O)NCC[C@@H]1CCc2ccc3c(c21)CCO3	0.882 (inactive)
CCC[C@@H]1C[C@@H](C(=O)N[C@@H]([C@H]2O[C@H](SC)[C@H](O)[C@@H](O)[C@H]2O)[C@H](C)Cl)N(C)C1	0.93 (inactive) and 0.912 (inactive)
O=C(/C=C/c1ccc(O)c(O)c1)O[C@H](Cc1ccc(O)c(O)c1)C(=O)O	0.903 (inactive) and 0.98 (inactive)
O=C(O)c1cc(=O)c2ccc(Cl)cc2[nH]1	0.965 (inactive)
CC[C@@]1(O)C[C@H](O[C@H]2C[C@H](N(C)C)[C@H](O[C@H]3C[C@H](O)[C@H](O[C@H]4CCC(=O)[C@H](C)O4)[C@H](C)O3)[C@H](C)O2)c2c(cc3c(c2O)C(=O)c2c(O)cccc2C3=O)[C@H]1C(=O)OC	1.94 (inactive)
CC(=O)[C@H]1CC[C@H]2[C@@H]3CCC4=CC(=O)CC[C@]4(C)[C@H]3CC[C@]12C	1.08 (inactive) and 0.812 (inactive) and 0.853 (inactive)
N=c1ccn2c(n1)O[C@H]1[C@H](O)[C@@H](CO)O[C@H]12	1.14 (inactive)
O=C(O)c1cc(=O)c2ccccc2[nH]1	1.09 (inactive) and 0.962 (inactive)
CC(C)C[C@H]1C(=O)N2CCC[C@H]2[C@]2(O)O[C@](NC(=O)[C@@H]3C=C4c5cccc6[nH]c(Br)c(c56)C[C@H]4N(C)C3)(C(C)C)C(=O)N12	1.36 (inactive) and 1.09 (inactive)
C[C@H]1C[C@H]2[C@@H]3CCC4=CC(=O)C=C[C@]4(C)[C@@]3(F)[C@@H](O)C[C@]2(C)[C@@]1(O)C(=O)CO	0.813 (inactive)

Same assay, conditions: A549 miR-34 inducible, Hoechst nuclei count, 48 h; measured here: relative caspase fold change +Dox/-Dox

SMILES	fold change
COc1ccc([C@@H]2CC(=O)c3c(O)cc(O[C@@H]4O[C@H](CO[C@@H]5O[C@@H](C)[C@H](O)[C@@H](O)[C@H]5O)[C@@H](O)[C@H](O)[C@H]4O)cc3O2)cc1O	2.5
COc1cccc(OC)c1OCCNCC1COc2ccccc2O1 (configuration not stated)	1.13 and 0.877
C[C@H]1O[C@@H](O[C@H]2[C@@H](O)C[C@H](O[C@H]3[C@@H](O)C[C@H](O[C@H]4CC[C@@]5(C)[C@H](CC[C@@H]6[C@@H]5C[C@@H](O)[C@]5(C)[C@@H](C7=CC(=O)OC7)CC[C@]65O)C4)O[C@@H]3C)O[C@@H]2C)C[C@H](O)[C@@H]1O	2.27
CCC[C@@H]1C[C@@H](C(=O)N[C@@H]([C@H]2O[C@H](SC)[C@H](O)[C@@H](O)[C@H]2O)[C@@H](C)O)N(C)C1	1.35
O=C(O)C1=CCNCC1	1.35 and 1.1
COc1cc2c(c(OC)c1OC)-c1ccc(OC)c(=O)cc1C(NC(C)=O)CC2 (configuration not stated)	1.26
O=C(O)c1c2ccccc2cc2ccccc12	0.787
CCCn1c(=O)c2[nH]c(C3CCCC3)nc2n(CCC)c1=O	1.07 and 0.717
CN[C@H](CC(C)C)C(=O)N[C@H]1C(=O)N[C@@H](CC(N)=O)C(=O)N[C@H]2C(=O)N[C@H]3C(=O)N[C@H](C(=O)N[C@H](C(=O)O)c4cc(O)cc(O)c4-c4cc3ccc4O)[C@H](O)c3ccc(c(Cl)c3)Oc3cc2cc(c3O[C@@H]2O[C@H](CO)[C@@H](O)[C@H](O)[C@H]2O[C@H]2C[C@](C)(N)[C@H](O)[C@H](C)O2)Oc2ccc(cc2Cl)[C@H]1O	1.32
C=C(C)[C@@H]1CC[C@]2(C(=O)O)CC[C@]3(C)[C@H](CC[C@@H]4[C@@]5(C)CC[C@H](O)C(C)(C)[C@@H]5CC[C@]43C)[C@@H]12	1.41 and 0.964
C[C@@H]1[C@H](O)[C@@H](C)/C=C/C=C/C=C/C=C/C=C/C=C/C=C/[C@H](O[C@@H]2O[C@H](C)[C@@H](O)[C@H](N)[C@@H]2O)C[C@@H]2O[C@](O)(C[C@@H](O)C[C@@H](O)[C@H](O)CC[C@@H](O)C[C@@H](O)CC(=O)O[C@H]1C)C[C@H](O)[C@H]2C(=O)O	1.05
C=C1C(=O)O[C@H]2[C@H]1CC/C(C)=C/CC[C@@]1(C)O[C@@H]21	0.618
O=C(O)C1=CCCNC1	0.827 and 0.802
O=C(O)Cc1nn(Cc2ccc(Br)cc2F)c(=O)c2ccccc12	0.601
COc1cc(NS(C)(=O)=O)ccc1Nc1c2ccccc2nc2ccccc12	1.94
C[C@H](CCC(=O)O)[C@H]1CC[C@H]2[C@@H]3[C@H](O)C[C@@H]4C[C@H](O)CC[C@]4(C)[C@H]3CC[C@]12C	1.03
CCC(=O)NCC[C@@H]1CCc2ccc3c(c21)CCO3	7.18
CCC[C@@H]1C[C@@H](C(=O)N[C@@H]([C@H]2O[C@H](SC)[C@H](O)[C@@H](O)[C@H]2O)[C@H](C)Cl)N(C)C1	1.22 and 1
O=C(/C=C/c1ccc(O)c(O)c1)O[C@H](Cc1ccc(O)c(O)c1)C(=O)O	1.31 and 0.699
O=C(O)c1cc(=O)c2ccc(Cl)cc2[nH]1	1.21
CC[C@@]1(O)C[C@H](O[C@H]2C[C@H](N(C)C)[C@H](O[C@H]3C[C@H](O)[C@H](O[C@H]4CCC(=O)[C@H](C)O4)[C@H](C)O3)[C@H](C)O2)c2c(cc3c(c2O)C(=O)c2c(O)cccc2C3=O)[C@H]1C(=O)OC	0.972
CC(=O)[C@H]1CC[C@H]2[C@@H]3CCC4=CC(=O)CC[C@]4(C)[C@H]3CC[C@]12C	0.82 and 1.33 and 1.49
N=c1ccn2c(n1)O[C@H]1[C@H](O)[C@@H](CO)O[C@H]12	1
O=C(O)c1cc(=O)c2ccccc2[nH]1	0.635 and 0.733
CC(C)C[C@H]1C(=O)N2CCC[C@H]2[C@]2(O)O[C@](NC(=O)[C@@H]3C=C4c5cccc6[nH]c(Br)c(c56)C[C@H]4N(C)C3)(C(C)C)C(=O)N12	1.68 and 0.668
C[C@H]1C[C@H]2[C@@H]3CCC4=CC(=O)C=C[C@]4(C)[C@@]3(F)[C@@H](O)C[C@]2(C)[C@@]1(O)C(=O)CO	1.45

Source: PubChem BioAssay
